Measured values published in PubChem BioAssay (NCI).
The panel holds about 83,000 compounds, 20% with a hit somewhere; the sample as a whole holds those more often.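 For each line, cells grew in 96-well plates with the test compound present at a single concentration for 48 hours.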 Unmarked numbers belong to inactive results. How the source made its calls: active means growth percent below 10; inactive means the rest.

Tested on: MDA-MB-468 breast
Assay: NCI-60 one-dose screen, 48 h (100 = growth as untreated, 0 = no growth, -100 = all killed)
Conditions: 10 µM unless noted

Row | SMILES | growth [%]
1 | COc1cc2cc(Oc3ccc(NC(=O)Nc4cccc(C(F)(F)F)c4)cc3)c(C)nc2cc1OCCN(C)C | 79.6
2 | CCc1ccc(C2=C/C(=C/c3ccc(Cl)cc3)C(=O)N2CCc2ccc(S(N)(=O)=O)cc2)cc1 | 13.5
3 | COc1cc2c(cc1OC)C1CCN3C(=O)CCC3N1CC2 (stereo not drawn) | 107
